# Measured values taken from ChEMBL document CHEMBL5598561, “ASAP - In vitro binding kinetics” (2024).
# Biological target: Nonstructural protein 3 (Zika virus) (UniProt A0A024AXB9)
# Details: PRVABC59, Concentration 10.0 uM
# Chain of Nonstructural protein 3 (Zika virus) (A0A024AXB9 as listed by the source): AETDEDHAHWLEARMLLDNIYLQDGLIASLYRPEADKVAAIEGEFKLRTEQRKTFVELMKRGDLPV
structure (smiles),measurement,setting,value
O=C1CCN(c2cc(Cl)cc(C(=O)Nc3ccc4c(c3)CNC4)c2)C(=O)N1,pKD,"Immobilization level 10000.0 pg/mm2, Rmax 25.0 pg/mm2, ka 256015.917 M-1s-1, kd 2.294 1/s",5.05
same,pKD,"Immobilization level 12000.0 pg/mm2, Rmax 56.0 pg/mm2, ka 218751.029 M-1s-1, kd 1.634 1/s",5.13
same,pKD,"Immobilization level 13000.0 pg/mm2, Rmax 29.0 pg/mm2, ka 336624.127 M-1s-1, kd 1.776 1/s",5.28
O=C(Nc1ccc2c(c1)CNC2)c1cccc(-c2cnco2)c1,pKD,"Immobilization level 12000.0 pg/mm2, Rmax 4.0 pg/mm2, ka 566629.865 M-1s-1, kd 1.936 1/s",5.47
O=C(Nc1ccc2c(c1)CNC2)c1cc(F)cc2[nH]ncc12,pKD,"Immobilization level 10000.0 pg/mm2, Rmax 50.0 pg/mm2, ka 86776.347 M-1s-1, kd 0.122 1/s",5.85
same,pKD,"Immobilization level 12000.0 pg/mm2, Rmax 119.0 pg/mm2, ka 21922.372 M-1s-1, kd 0.021 1/s",6.01
same,pKD,"Immobilization level 13000.0 pg/mm2, Rmax 93.0 pg/mm2, ka 46087.669 M-1s-1, kd 0.088 1/s",5.72
O=C(Nc1ccc2c(c1)CNC2)c1cc(Br)cc2[nH]c([C@H]3CCOC3)nc12,pKD,"Immobilization level 10000.0 pg/mm2, Rmax 19.0 pg/mm2, ka 727525.444 M-1s-1, kd 0.791 1/s",5.96
same,pKD,"Immobilization level 12000.0 pg/mm2, Rmax 41.0 pg/mm2, ka 451126.44 M-1s-1, kd 0.431 1/s",6.02
same,pKD,"Immobilization level 13000.0 pg/mm2, Rmax 27.0 pg/mm2, ka 652953.753 M-1s-1, kd 0.609 1/s",6.03
O=C(Nc1ccc([C@H]2CCNC2)cc1)c1cc(Cl)cc2[nH]ncc12,pKD,"Immobilization level 10000.0 pg/mm2, Rmax 36.0 pg/mm2, ka 266986.751 M-1s-1, kd 3.172 1/s",4.92
same,pKD,"Immobilization level 12000.0 pg/mm2, Rmax 43.0 pg/mm2, ka 228557.467 M-1s-1, kd 2.265 1/s",5
same,pKD,"Immobilization level 13000.0 pg/mm2, Rmax 32.0 pg/mm2, ka 486506.686 M-1s-1, kd 3.313 1/s",5.17
O=C(Nc1ccc2c(c1)CNC2)c1nccc2[nH]ncc12,pKD,"Immobilization level 12000.0 pg/mm2, Rmax 10.0 pg/mm2, ka 215121.382 M-1s-1, kd 2.565 1/s",4.92
N#CCCNC(=O)[C@H](Nc1ccc2c(c1)CNC2)c1cc(Cl)cc(C2CC2)c1,pKD,"Immobilization level 10000.0 pg/mm2, Rmax 28.0 pg/mm2, ka 442303.592 M-1s-1, kd 0.092 1/s",6.68
same,pKD,"Immobilization level 12000.0 pg/mm2, Rmax 54.0 pg/mm2, ka 245042.447 M-1s-1, kd 0.064 1/s",6.58
same,pKD,"Immobilization level 13000.0 pg/mm2, Rmax 39.0 pg/mm2, ka 364691.558 M-1s-1, kd 0.079 1/s",6.67
O=C(Nc1ccc2c(c1)CNC2)c1ccccc1-n1cccc1,pKD,"Immobilization level 5500.0 pg/mm2, Rmax 27.0 pg/mm2, ka 207569.847 M-1s-1, kd 8.279 1/s",4.4
CC(C)c1nc2c(C(=O)Nc3ccc4c(c3)CNC4)cc(Br)cc2[nH]1,pKD,"Immobilization level 10000.0 pg/mm2, Rmax 28.0 pg/mm2, ka 451108.713 M-1s-1, kd 0.396 1/s",6.06
same,pKD,"Immobilization level 12000.0 pg/mm2, Rmax 37.0 pg/mm2, ka 197303.267 M-1s-1, kd 0.307 1/s",5.81
same,pKD,"Immobilization level 13000.0 pg/mm2, Rmax 31.0 pg/mm2, ka 315714.539 M-1s-1, kd 0.366 1/s",5.94
NS(=O)(=O)c1cc(Cl)cc(C(=O)Nc2ccc3c(c2)CNC3)c1,pKD,"Immobilization level 10000.0 pg/mm2, Rmax 26.0 pg/mm2, ka 224016.174 M-1s-1, kd 2.677 1/s",4.92
same,pKD,"Immobilization level 12000.0 pg/mm2, Rmax 52.0 pg/mm2, ka 213819.19 M-1s-1, kd 1.773 1/s",5.08
same,pKD,"Immobilization level 13000.0 pg/mm2, Rmax 31.0 pg/mm2, ka 267165.084 M-1s-1, kd 2.041 1/s",5.12
O=C(Nc1ccc2c(c1)CNC2)c1cc(Br)cc2[nH]c(-c3ccccc3)nc12,pKD,"Immobilization level 10000.0 pg/mm2, Rmax 3.0 pg/mm2, ka 184994.652 M-1s-1, kd 0.296 1/s",5.79
same,pKD,"Immobilization level 12000.0 pg/mm2, Rmax 13.0 pg/mm2, ka 22744.722 M-1s-1, kd 0.309 1/s",4.87
same,pKD,"Immobilization level 13000.0 pg/mm2, ka 103523.991 M-1s-1, kd 0.302 1/s",5.54
O=C(Nc1ccc2c(c1)CNCCO2)c1cc(Cl)cc2[nH]ncc12,pKD,"Immobilization level 10000.0 pg/mm2, Rmax 42.0 pg/mm2, ka 416936.25 M-1s-1, kd 0.968 1/s",5.63
same,pKD,"Immobilization level 12000.0 pg/mm2, Rmax 47.0 pg/mm2, ka 414358.163 M-1s-1, kd 0.643 1/s",5.81
same,pKD,"Immobilization level 13000.0 pg/mm2, Rmax 56.0 pg/mm2, ka 373791.933 M-1s-1, kd 0.809 1/s",5.67
CC(C)c1cc(Br)cc(C(=O)Nc2ccc3c(c2)CNC3)c1,pKD,"Immobilization level 10000.0 pg/mm2, Rmax 17.0 pg/mm2, ka 881880.966 M-1s-1, kd 1.212 1/s",5.86
same,pKD,"Immobilization level 12000.0 pg/mm2, Rmax 74.0 pg/mm2, ka 247931.968 M-1s-1, kd 0.872 1/s",5.45
same,pKD,"Immobilization level 13000.0 pg/mm2, Rmax 30.0 pg/mm2, ka 643252.953 M-1s-1, kd 1.046 1/s",5.79
O=C(Nc1ccc2c(c1)CNC2)c1c[nH]c2ncc(F)cc12,pKD,"Immobilization level 5500.0 pg/mm2, Rmax 31.0 pg/mm2, ka 181164.217 M-1s-1, kd 6.639 1/s",4.44
Cn1ncc2c(C(=O)Nc3ccc4c(c3)CNC4)cc(Br)cc21,pKD,"Immobilization level 10000.0 pg/mm2, Rmax 23.0 pg/mm2, ka 300646.199 M-1s-1, kd 0.327 1/s",5.96
same,pKD,"Immobilization level 12000.0 pg/mm2, Rmax 66.0 pg/mm2, ka 115064.14 M-1s-1, kd 0.186 1/s",5.79
same,pKD,"Immobilization level 13000.0 pg/mm2, Rmax 35.0 pg/mm2, ka 218446.798 M-1s-1, kd 0.273 1/s",5.9
N[C@H]1CCc2cc(NC(=O)c3cc(Cl)cc4[nH]ncc34)ccc21,pKD,"Immobilization level 12000.0 pg/mm2, Rmax 40.0 pg/mm2, ka 202508.522 M-1s-1, kd 3.352 1/s",4.78
same,pKD,"Immobilization level 13000.0 pg/mm2, Rmax 32.0 pg/mm2, ka 287481.012 M-1s-1, kd 4.268 1/s",4.83
NCc1cc(NC(=O)c2cc(Cl)cc(NC(=O)OCc3ccccc3)c2)cc(C2=CC[C@H](C(=O)O)C2)c1,pKD,"Immobilization level 5500.0 pg/mm2, Rmax 9.0 pg/mm2, ka 171424.656 M-1s-1, kd 2.389 1/s",4.86
Cc1cccc(CNc2ccc(Cl)cc2C(=O)Nc2ccc3c(c2)CNC3)n1,pKD,"Immobilization level 10000.0 pg/mm2, Rmax 24.0 pg/mm2, ka 19887.988 M-1s-1, kd 1.214 1/s",4.21
same,pKD,"Immobilization level 12000.0 pg/mm2, Rmax 8.0 pg/mm2, ka 63837.388 M-1s-1, kd 0.552 1/s",5.06
same,pKD,"Immobilization level 13000.0 pg/mm2, Rmax 43.0 pg/mm2, ka 14963.881 M-1s-1, kd 1.059 1/s",4.15
O=C(Nc1ccc2c(c1)CNC2)c1cc(Cl)ccc1SC1CCCC1,pKD,"Immobilization level 10000.0 pg/mm2, Rmax 23.0 pg/mm2, ka 575465.756 M-1s-1, kd 3.5 1/s",5.22
same,pKD,"Immobilization level 12000.0 pg/mm2, Rmax 62.0 pg/mm2, ka 231361.37 M-1s-1, kd 1.925 1/s",5.08
same,pKD,"Immobilization level 13000.0 pg/mm2, Rmax 43.0 pg/mm2, ka 253243.383 M-1s-1, kd 2.083 1/s",5.08
O=C(Nc1ccc2c(c1)CN(CC(F)F)C2)c1cc(Cl)cc2[nH]ncc12,pKD,"Immobilization level 5500.0 pg/mm2, Rmax 11.0 pg/mm2, ka 80918.609 M-1s-1, kd 0.287 1/s",5.45
O=C1Cc2c(cccc2C(=O)Nc2ccc3c(c2)CNC3)N1,pKD,"Immobilization level 3900.0 pg/mm2, Rmax 48.0 pg/mm2, ka 37165.995 M-1s-1, kd 0.04 1/s",5.97
same,pKD,"Immobilization level 5500.0 pg/mm2, Rmax 106.0 pg/mm2, ka 18457.516 M-1s-1, kd 0.041 1/s",5.65
C[C@H]1Oc2c(cccc2C(=O)Nc2ccc3c(c2)CNC3)NC1=O,pKD,"Immobilization level 10000.0 pg/mm2, Rmax 20.0 pg/mm2, ka 247912.445 M-1s-1, kd 2.654 1/s",4.97
same,pKD,"Immobilization level 12000.0 pg/mm2, Rmax 35.0 pg/mm2, ka 236689.654 M-1s-1, kd 1.809 1/s",5.12
same,pKD,"Immobilization level 13000.0 pg/mm2, Rmax 26.0 pg/mm2, ka 250555.254 M-1s-1, kd 1.96 1/s",5.11
O=C(Nc1ccc2c(c1)CNC2)c1cncc(-c2ccccc2)c1,pKD,"Immobilization level 4900.0 pg/mm2, Rmax 10.0 pg/mm2, ka 220188.498 M-1s-1, kd 3.981 1/s",4.74
same,pKD,"Immobilization level 5500.0 pg/mm2, Rmax 48.0 pg/mm2, ka 177152.77 M-1s-1, kd 5.77 1/s",4.49
N#Cc1cc(Cl)cc([C@H](C#N)Nc2ccc3c(c2)CNC3)c1,pKD,"Immobilization level 10000.0 pg/mm2, Rmax 24.0 pg/mm2, ka 238302.252 M-1s-1, kd 1.184 1/s",5.3
same,pKD,"Immobilization level 12000.0 pg/mm2, Rmax 44.0 pg/mm2, ka 146250.163 M-1s-1, kd 0.612 1/s",5.38
same,pKD,"Immobilization level 13000.0 pg/mm2, Rmax 28.0 pg/mm2, ka 315015.409 M-1s-1, kd 0.863 1/s",5.56
O=C(Nc1cnc2c(c1)CNCC2)c1cc(Cl)cc2[nH]ncc12,pKD,"Immobilization level 10000.0 pg/mm2, Rmax 20.0 pg/mm2, ka 1026935.718 M-1s-1, kd 0.802 1/s",6.11
same,pKD,"Immobilization level 12000.0 pg/mm2, Rmax 35.0 pg/mm2, ka 607851.885 M-1s-1, kd 0.465 1/s",6.12
same,pKD,"Immobilization level 13000.0 pg/mm2, Rmax 25.0 pg/mm2, ka 909514.232 M-1s-1, kd 0.608 1/s",6.17
O=C(NC[C@H]1CCCO1)[C@H](Nc1ccc2c(c1)CNC2)c1cc(Cl)cc(C2CC2)c1,pKD,"Immobilization level 10000.0 pg/mm2, Rmax 42.0 pg/mm2, ka 577169.922 M-1s-1, kd 0.179 1/s",6.51
same,pKD,"Immobilization level 12000.0 pg/mm2, Rmax 59.0 pg/mm2, ka 295597.466 M-1s-1, kd 0.112 1/s",6.42
same,pKD,"Immobilization level 13000.0 pg/mm2, Rmax 62.0 pg/mm2, ka 409256.138 M-1s-1, kd 0.153 1/s",6.43
